Laboratory results as given in PubChem BioAssay (NCATS).
Records with an inconclusive call do not appear. Active and inactive are the calls of the source. Calls come from the whole dose curve; as a rule, active = well fitted cell-killing curve with a large enough effect; inconclusive = small, poorly fitted or top-dose-only effect, or effect the other way; inactive = flat fitted curve, though single readings scatter.
% is set by controls: 0 for no effect and ±100 for the full control effect.

These molecules were tested on C33A (assay: Primary qHTS to identify gynecologic anti-cancer compounds using libraries of approved drugs and bioactive compounds (AID 1345084; note: nearly all actives have a fitted effect of over 55% in size)). Settings: Gynecologic cancer cell panel viability, ATPlite luminescence, 48 h; series mostly up to 57.5 µM; activity change, negative = cytotoxicity: at the top concentration.
Procedure, shortened: (§1)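 Cells, 1,000 per well, plated 16 h, then exposed 48 h at 37 C to compounds. Viability by ATPlite luminescence after 15 min at room temperature.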
With O=C(Nc1ccc2[nH]c(=O)oc2c1)C(=O)N1CCC(Cc2ccc(F)cc2)CC1 the “activity change, negative = cytotoxicity” value was -3.15% (inactive). For Cc1ccc(F)cc1S(=O)(=O)N[C@@H]1CCN(Cc2ccc(OC(C)C)cc2)C1, the “activity change, negative = cytotoxicity” value was -4.88% (inactive). C#CCNCc1cc2cc(OCc3ccccc3)ccc2[nH]1 was tested, and the “activity change, negative = cytotoxicity” value was -13.5% (inactive). In the case of C[C@@H](c1ccc2nccn2c1)n1nnc2ncc(-c3cnn(C)c3)nc21, the “activity change, negative = cytotoxicity” value is reported as -32.9% (inactive). C=C1C(=O)OC2CC(C)=C(C(C)CCCOC(C)=O)C(OC(=O)CC(C)CC)C12 (stereo not drawn) was tested, and the “activity change, negative = cytotoxicity” value was -15.4% [at 25.3 µM] (inactive). In the case of CN(C)CCC(CSc1ccccc1)Nc1ccc(S(=O)(=O)NC(=O)c2ccc(N3CCN(Cc4ccccc4-c4ccc(Cl)cc4)CC3)cc2)cc1[N+](=O)[O-] (stereo not drawn), the “activity change, negative = cytotoxicity” value is reported as 6.77% (inactive). O=C(Nc1ccc(-n2nc(C(F)(F)F)cc2C(F)(F)F)cc1)c1ccncc1F was tested, and the “activity change, negative = cytotoxicity” value was -24.1% (inactive). O=C(N[C@@H]1CCCc2c1cnn2-c1ccc(F)cc1F)c1ccccn1 was tested, and the “activity change, negative = cytotoxicity” value was -28% (inactive). In the case of C=CC(=O)N1CCC(Oc2cc3c(Nc4ccc(Cl)c(Cl)c4F)ncnc3cc2OC)CC1, the “activity change, negative = cytotoxicity” value is reported as -21.7% (inactive). In the case of CC(=O)OC1CCC2(C)C(CCC3(C)C2CC=C2C4C(C)C(C)CCC4(C)CCC23C)C1(C)C(=O)O (stereo not drawn), the “activity change, negative = cytotoxicity” value is reported as -29.2% [at 25.3 µM] (inactive). With CCOC(=O)N1CCC(CN(Cc2ccc(Cl)cc2)Cc2ccc([N+](=O)[O-])s2)C1 (stereo not drawn) the “activity change, negative = cytotoxicity” value was -19.6% (inactive). Cc1cc(-c2cc(OC(=O)c3ccccc3)ccc2Cl)cc2nnc(Nc3ccc(OCCN4CCCC4)cc3)nc12 was tested, and the “activity change, negative = cytotoxicity” value was -17.1% [at 25.3 µM] (inactive).

The molecules below were run on CAOV3 in the same assay as above. Settings: Gynecologic cancer cell panel viability, ATPlite luminescence, 48 h; series mostly up to 57.5 µM; activity change, negative = cytotoxicity: at the top concentration.
Procedure, shortened: as §1
In the case of Cc1ccc(F)cc1S(=O)(=O)N[C@@H]1CCN(Cc2ccc(OC(C)C)cc2)C1, the “activity change, negative = cytotoxicity” value is reported as -1.32% (inactive). With C#CCNCc1cc2cc(OCc3ccccc3)ccc2[nH]1 the “activity change, negative = cytotoxicity” value was 0.156% (inactive). C[C@@H](c1ccc2nccn2c1)n1nnc2ncc(-c3cnn(C)c3)nc21 was tested, and the “activity change, negative = cytotoxicity” value was -22.8% (inactive). For C=C1C(=O)OC2CC(C)=C(C(C)CCCOC(C)=O)C(OC(=O)CC(C)CC)C12 (stereo not drawn), the “activity change, negative = cytotoxicity” value was -11.7% [at 25.3 µM] (inactive). In the case of C=CC(=O)Nc1cc(-n2c(=O)ccc3cnc4ccc(-c5ccc(NS(C)(=O)=O)cc5)cc4c32)ccc1C, the “activity change, negative = cytotoxicity” value is reported as -0.7% (inactive). With O=C(N[C@@H]1CCCc2c1cnn2-c1ccc(F)cc1F)c1ccccn1 the “activity change, negative = cytotoxicity” value was -2.05% (inactive). For CS/C=C/C(=O)O[C@@H]1CCC2=CC(=O)C(=C(C)C)C[C@]2(C)[C@H]1C, the “activity change, negative = cytotoxicity” value was -0.01% [at 38.5 µM] (inactive). For CC(=O)OC1CCC2(C)C(CCC3(C)C2CC=C2C4C(C)C(C)CCC4(C)CCC23C)C1(C)C(=O)O (stereo not drawn), the “activity change, negative = cytotoxicity” value was -26.2% [at 25.3 µM] (inactive). For CCOC(=O)N1CCC(CN(Cc2ccc(Cl)cc2)Cc2ccc([N+](=O)[O-])s2)C1 (stereo not drawn), the “activity change, negative = cytotoxicity” value was -18.1% (inactive). In the case of Cc1cc(-c2cc(OC(=O)c3ccccc3)ccc2Cl)cc2nnc(Nc3ccc(OCCN4CCCC4)cc3)nc12, the “activity change, negative = cytotoxicity” value is reported as 2.76% [at 25.3 µM] (inactive). With CC12CCC(OC3OC(CO)C(O)C(O)C3OC3OC(CO)C(O)C(O)C3O)CC1CCC1C2CCC2(C)/C(=C3/COC(=O)C3)CCC12O (stereo not drawn) the “activity change, negative = cytotoxicity” value was 2.02% [at 25.3 µM] (inactive).
